C diff HTS – C. difficile growth inhibitors, primary screen, HTS. growth activity, negative = inhibition, % at 16 µg/mL (by protocol). Clostridium difficile clinical isolate growth, OD600, 24 h; stronger effect = lower value. 86,000 tested, 0.25% active. AID 1259249, 2017;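 active means mean growth activity at or below -80% and every replicate also at or below -80%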;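 further: 0% = DMSO wells and -100% = levofloxacin 16 µg/mL wells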
T cruzi growth – T. cruzi intracellular proliferation inhibitors, primary screen, cell-based, beta-gal Tulahuen parasites, NIH3T3 host, luminescence; T. cruzi beta-gal in NIH3T3, GalScreen luminescence, 90 h; inhibition, % at 8.34 µM; 77,000 tested, 5.9% active;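 active means mean inhibition above about 93%, with at least 55% of replicates each passing it, limit read from the data, passing the limit was not always enough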
Pf Dd2 inh – P. falciparum Dd2 growth inhibitors, primary screen, SYBR Green fluorescence, single dose replicates; 94,000 tested, 2.3% active; activity change, % at 10 µM; 72 h; stronger effect = lower value; AID 1159554, 2015; in the data active means activity change below about -80%
* = called active by the depositor; . = no result given; ! = not active in a repeat. Only some compounds are listed: those with a hit (about 6.7% of all), similar ones and a draw of the others.

SMILES	C diff HTS	T cruzi growth	Pf Dd2 inh
C[C@H](CO)N1C[C@H](C)[C@H](CN(C)C(=O)Cc2ccccc2)OCCCC[C@H](C)Oc2ccc(NC(=O)Nc3ccc(F)cc3)cc2C1=O	-3	40	50
CNC[C@H]1Oc2c(NC(=O)Nc3ccc(C(F)(F)F)cc3)cccc2C(=O)N([C@@H](C)CO)C[C@@H]1C	20	82	5
COc1ccc(NC(=O)Nc2ccc3c(c2)C(=O)N([C@H](C)CO)C[C@H](C)[C@H](CN(C)S(=O)(=O)c2ccc(C)cc2)O3)cc1	-11	27	14
CC=Cc1ccc2n(c1=O)C[C@H]1[C@H](CO)[C@@H](C(=O)NCc3ccccn3)[C@@H]2N1CC1CC1 (mixture of isomers)	-3	50	4
COc1ccccc1NC(=O)N1CCCCN2[C@@H](CO)[C@H](c3ccc(C#CC4CC4)cc3)[C@@H]2C1	29	.	-79
COc1ccccc1C(=O)N1C[C@@H]2[C@H](c3ccccc31)[C@H](CO)N2CC1CCOCC1	1	4	20
COCC(=O)N[C@H]1CC[C@H](CC(=O)NCc2ccc(Cl)cc2)O[C@@H]1CO	0	-33	7
C[C@H](CO)N1C[C@H](C)[C@@H](CN(C)Cc2ccc(C(=O)Nc3ccccc3N)cc2)Oc2ccc(NC(=O)Cc3ccccc3)cc2CC1=O	1	.	-83*
C[C@@H]1CCCCO[C@H](CN(C)C(=O)Nc2cccc3ccccc23)[C@H](C)CN([C@@H](C)CO)C(=O)c2cc(NC(=O)Nc3ccc4c(c3)OCO4)ccc2O1	7	49	-83*
O=C(c1cccc(F)c1)N1CCCCN2[C@H](CO)[C@H](c3ccc(-c4cncnc4)cc3)[C@@H]2C1	0	75	-1
C[C@@H]1CN([C@@H](C)CO)C(=O)c2cccc(NC(=O)CCCCCC(=O)Nc3ccccc3N)c2O[C@@H]1CN(C)S(=O)(=O)c1ccc(F)cc1	-5	.	-92*
C[C@@H]1CN([C@H](C)CO)C(=O)c2cc(NC(=O)Cc3ccccc3)ccc2O[C@@H](C)CCCCO[C@@H]1CN(C)S(=O)(=O)c1cccs1	4	-98	-81*
COc1ccc(S(=O)(=O)N(C)C[C@@H]2OCCCC[C@H](C)Oc3ccc(NC(=O)Nc4ccc(C(F)(F)F)cc4)cc3C(=O)N([C@@H](C)CO)C[C@H]2C)cc1	6	76	-86*
C[C@@H]1CCCCO[C@@H](CN(C)CC2CCCCC2)[C@@H](C)CN([C@H](C)CO)C(=O)c2cc(NC(=O)Nc3ccc(C(F)(F)F)cc3)ccc2O1	-10	102	-44
COc1cccc(CNC(=O)[C@@H]2[C@@H](CO)[C@@H]3Cn4c(cccc4=O)[C@H]2N3C(=O)C2CCCC2)c1	-3	.	51
COc1ccc(S(=O)(=O)N2CCCCN3[C@H](CO)[C@H](c4ccc(C#CCC(C)C)cc4)[C@H]3C2)cc1	7	55	-72
O=C(Nc1ccc(Cl)c(Cl)c1)N[C@@H]1CC[C@@H](CCn2cc(C3CCCCC3)nn2)O[C@@H]1CO	.	20	-87*
COc1ccc2c3c(n(C)c2c1)[C@H](CO)N(C(=O)C1CCCC1)CC31CN(C(=O)CC2CC2)C1	3	.	-85*
C[C@H](CO)N1C[C@H](C)[C@H](CN(C)C(=O)C2CCC2)Oc2cc(-c3ccccc3)ccc2S1(=O)=O	.	66	-36
O=C(C[C@H]1CC[C@@H]2[C@H](COC[C@H](O)CN2C(=O)Nc2ccc(Cl)c(Cl)c2)O1)NC1CCC1	-99*!	-43	.
C[C@@H]1CCCCO[C@H](CN(C)C(=O)Cc2ccccc2)[C@H](C)CN([C@@H](C)CO)C(=O)c2cc(NC(=O)Nc3ccc(C(F)(F)F)cc3)ccc2O1	2	81	-70
CCC(=O)N1[C@H](CO)[C@H](c2ccc(-c3ccc(F)cc3)cc2)C12CN(C(C)=O)C2	-12	.	-24
CN1c2ccc(Br)cc2[C@H]2[C@H](CCN2C(=O)Nc2ccc(F)cc2)[C@@H]1CO	-94*	29	12
Cc1ccc(S(=O)(=O)N(C)C[C@H]2Oc3cc(C4=CCCC4)ccc3S(=O)(=O)N([C@@H](C)CO)C[C@@H]2C)cc1	4	.	-50
COc1ccccc1S(=O)(=O)N[C@H]1CC[C@@H](CC(=O)N2CCOCC2)O[C@H]1CO	3	11	-3
COc1ccccc1-c1ccc([C@H]2[C@@H](CO)N3CCCCN(C(=O)CN4CCOCC4)C[C@H]23)cc1	-5	62	-33
COc1cccc(C#Cc2ccc([C@@H]3[C@@H](C#N)N(C(=O)C4CC4)[C@H]3CO)cc2)c1	-5	91	-40
CCCC#Cc1ccc2c(c1)O[C@@H](CN(C)C(=O)c1ccccc1F)[C@@H](C)CN([C@@H](C)CO)S2(=O)=O	18	75	-83*

High-throughput results (PubChem BioAssay)
